Source: PubChem BioAssay
Results with a measured potency or affinity are listed apart. A number with no mark means an inactive call. How the calls were made is not given here.

Experiment: A2780 cell killing – plate reader, dry powder samples, cytotoxicity control, dose response (AID 743046);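 further: 0% = neutral control wells and -100% = cytotoxic reference compound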
Conditions: A2780 ovarian cancer cytotoxicity; series mostly up to 35 µM; activity change, negative = cytotoxicity: at the top concentration

Row | SMILES | activity change, negative = cytotoxicity [%]
1 | COc1ccc(S(=O)(=O)Nc2ccc3c(c2)C(=O)N([C@H](C)CO)C[C@@H](C)[C@H](CN(C)S(=O)(=O)c2ccc(F)cc2)OCCCC[C@H](C)O3)cc1 | 6.01
2 | C[C@H](O)C#Cc1ccc2c(c1)O[C@@H](CN(C)Cc1ccc(-c3ccccc3)cc1)[C@@H](C)CN([C@@H](C)CO)S2(=O)=O | 11
3 | C[C@@H]1CN([C@H](C)CO)C(=O)c2cc(NC(=O)Nc3ccc(C(F)(F)F)cc3)ccc2O[C@@H](C)CCCCO[C@H]1CN(C)C(=O)Nc1ccc(F)cc1 | 15.8
4 | C[C@H]1CN([C@@H](C)CO)C(=O)c2ccccc2-c2ccccc2CO[C@H]1CN(C)S(=O)(=O)c1ccc(C(F)(F)F)cc1 | 1.99
5 | C[C@@H]1CN([C@@H](C)CO)C(=O)Cc2cc(NC(=O)Nc3ccc(F)cc3)ccc2O[C@H]1CN(C)Cc1ccc(Cl)c(Cl)c1 | 12.8
6 | C[C@@H]1CN([C@@H](C)CO)S(=O)(=O)c2ccc(C#C[C@@H](C)O)cc2O[C@@H]1CN(C)Cc1ccc(-c2ccccc2)cc1 | 2.12
7 | Cc1ccc(S(=O)(=O)N(C)C[C@H]2Oc3ccc(NC(=O)Nc4ccc(C(F)(F)F)cc4)cc3CC(=O)N([C@H](C)CO)C[C@@H]2C)cc1 | 149
8 | C[C@@H]1CN([C@H](C)CO)C(=O)c2cc(NC(=O)Nc3ccc(F)cc3)ccc2O[C@@H](C)CCCCO[C@H]1CN(C)C(=O)Nc1ccc(F)cc1 | 1.52
9 | C[C@@H]1CCCCO[C@@H](CN(C)C(=O)Nc2ccc(C(F)(F)F)cc2)[C@H](C)CN([C@H](C)CO)C(=O)c2cc(NS(=O)(=O)c3ccccc3)ccc2O1 | 16.4
